PubChem BioAssay (EPA / NIEHS)
Active and inactive are the calls of the source. The calls were made as follows: active = hit-call score of the fitted dose curve at least 0.9, where 1 is the maximum; inactive = score below 0.9.

How the values were obtained:
Conditions in all cases: primary human lung fibroblasts
[1] = read-out: Plasminogen activator inhibitor-1 (PAI1), SERPINE1 (gene 5054); experiment: BSK_MyoF_PAI1: BioMAP Diversity Plus: MyoF Assay for Plasminogen activator inhibitor-1 (PAI1) Biomarker Activity (AID 2284256)
Outline: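 In this multiplexed primary-cell system, fibroblasts from human lung received compound for 24 h before ELISA detection of PAI-1; overt toxicity was checked by SRB (0.1%, TCA-fixed, 560 nm) in parallel wells.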

[2] = read-out: Interleukin-8 (IL8), CXCL8 (gene 3576); experiment: BSK_MyoF_IL8: BioMAP Diversity Plus: MyoF Assay for Interleukin-8 (IL8) Biomarker Activity (AID 2284261)
Outline: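 DMSO-normalised, upward-fitted IL-8 ELISA signal; human lung fibroblasts, 24 h chemical treatment.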

[3] = read-out: Decorin, DCN (gene 1634); experiment: BSK_MyoF_Decorin: BioMAP Diversity Plus: MyoF Assay for Decorin Biomarker Activity (AID 2284265)
Outline: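 In this multiplexed fibroblast system, secreted or surface decorin is detected by ELISA one day after dosing, with increases scored against the DMSO vehicle.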

[4] = BSK_MyoF_SRB: Viability Assessment in the BioMAP Diversity Plus: MyoF Assay (AID 2284267);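 also: total protein by SRB absorbance in parallel cultures as cytotoxicity measure; cells assessed 24 h after compound addition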
Outline: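 Cytotoxicity read-out: after 10% TCA fixation, parallel human lung fibroblast cultures were stained with 0.1% SRB at 24 h post-dosing and read at 560 nm; DMSO served as baseline.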

[5] = read-out: Matrix Metallopeptidase 1 (MMP1), MMP1 (gene 4312); experiment: BSK_MyoF_MMP1: BioMAP Diversity Plus: MyoF Assay for Matrix Metallopeptidase 1 (MMP1) Biomarker Activity (AID 2284268)
Outline: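 Fibroblasts from human lung receive compound for 24 h before ELISA quantitation of MMP1. DMSO serves as baseline, and the endpoint is fitted for signal gain.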

[6] = read-out: TIMP metallopeptidase inhibitor 1 (TIMP1), TIMP1 (gene 7076); experiment: BSK_MyoF_TIMP1: BioMAP Diversity Plus: MyoF Assay for TIMP metallopeptidase inhibitor 1 (TIMP1) Biomarker Activity (AID 2284269)
Outline: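 ELISA read-out of TIMP-1 from primary human lung fibroblast cultures 24 h after compound dosing; gain of signal relative to DMSO vehicle baseline defines activity.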

Measured: AC50

C1=CC2C3C=CC(C3)C2C1 (configuration not stated)
inactive: all assays above

CCC(C)c1cc([N+](=O)[O-])cc([N+](=O)[O-])c1OC(=O)OC(C)C (configuration not stated)
active: [1] 11.7 µM | [2] 35.8 µM | [3] 24.4 µM | [4] 13.4 µM | [5] 20 µM | [6] 13.6 µM

CC(C=O)Cc1ccc(C(C)(C)C)cc1 (configuration not stated)
inactive: all assays above

CCCCCCCCCCCCCCCC(=O)OC/C=C(C)/C=C/C=C(C)/C=C/C1=C(C)CCCC1(C)C
inactive: all assays above

O=C1c2ccccc2C(=O)c2c(O)ccc(O)c21
active: [5] 3.25 µM
inactive: all other assays above

COc1ccc(OC)c(N=Nc2c(O)ccc3ccccc23)c1
inactive: [1] | [3]
active: [2] 0.0788 µM | [4] 6.83 µM | [5] 10.3 µM | [6] 3.12 µM

O=C1OC[C@H](Cc2cccc(O)c2)[C@H]1Cc1cccc(O)c1
inactive: all assays above

C=C(C)C(=O)OCCOCCOCCOC(=O)C(=C)C
inactive: all assays above

CC(=O)Nc1ccc(C(=O)CCl)cc1
inactive: [3] | [5]
active: [1] 13.7 µM | [2] 29.6 µM | [4] 29.3 µM | [6] 34.5 µM

Clc1cc(Cl)c(-c2c(Cl)c(Cl)cc(Cl)c2Cl)cc1Cl
inactive: [3] | [6]
active: [1] 4.46 µM | [2] 7.14 µM | [4] 11.6 µM | [5] 2.61 µM

Cc1cc(CCC(=O)OCCOCCOCCOC(=O)CCc2cc(C)c(O)c(C(C)(C)C)c2)cc(C(C)(C)C)c1O
inactive: all assays above

CN(c1nccc(=O)[nH]1)C1CCN(c2nc3ccccc3n2Cc2ccc(F)cc2)CC1
inactive: all assays above

C[C@@H]1CCN(C(=O)[C@H](CCCN=C(N)N)NS(=O)(=O)c2cccc3c2NC[C@H](C)C3)[C@@H](C(=O)O)C1
inactive: all assays above

CC1(C)C2=CCCC(C)(C)[C@]23CC[C@H]1C3
active: [1] 35.3 µM | [4] 30.9 µM | [5] 31.2 µM
inactive: all other assays above

CS(=O)(=O)c1ccc(C2=C(c3ccccc3)C(=O)OC2)cc1
active: [1] 0.0082 µM
inactive: all other assays above

CCCCN(CCCC)C(=O)N(CCCC)CCCC
active: [1] 10.7 µM | [4] 11 µM | [5] 7.64 µM | [6] 9.42 µM
inactive: [2] | [3]

CCCCCC(C=O)=Cc1ccccc1
active: [5] 28.4 µM
inactive: all other assays above

CC(C)(N=C=O)c1cccc(C(C)(C)N=C=O)c1
inactive: all assays above

CSCCC=O
inactive: all assays above

IC(I)I
inactive: all assays above

c1ccc(CCc2ccccc2)cc1
inactive: [2] | [5]
active: [1] 35.2 µM | [3] 26.8 µM | [4] 37.2 µM | [6] 30.2 µM

CC=Cc1ccc(OCC)c(O)c1
inactive: all assays above
